Consider 48 molecules from PubChem BioAssay AID2685 (National Center for Advancing Translational Sciences (NCATS), 2010).

About 2,100 (0.66%) of roughly 320,000 compounds were called active. Another 53% or so got no clear call; they are omitted. The call rests on the fitted dose curve; in most records, active means well fitted inhibition curve with a large enough effect in the signal ratio, with a control signal flat (not every such curve was filed as active); inconclusive means small, poorly fitted or top-dose-only effect, or effect the other way, or a change in a side signal; inactive means flat fitted curve, though single readings scatter; the % refers to the signal ratio. What follows is part of a selection rich in actives, with near analogues and random picks from the rest.
Potency means the concentration at half of the fitted maximal effect.

A short description of the assay: qHTS Assay for Lipid Storage Modulators in Drosophila S3 Cells.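 On cell number change: cells counted by Cell Tracker Red CMTPX staining in the red channel.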 On lipid storage change, negative = inhibition: on the % scale 0 is the no-effect control and ±100 the full control effect. To be noted: BODIPY lipid droplet fluorescence, 18-24 h, cells fed with added oleic acid; cell number change: measured here: cell count max response; series mostly up to 46.1 µM; lipid storage change, negative = inhibition: at the top concentration. An outline of the steps: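 Drosophila S3 cells got compounds at several concentrations plus oleic acid (400 uM solution). Laser-scanning cytometry with 488 nm excitation read lipid droplets at 500-530 nm and cells at 575-640 nm. Percent activity was relative to 20 uM Triacsin C.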
Turning to `CCC(CC)NC(=O)Nc1cccc(C)c1C`, the “lipid storage change, negative = inhibition” value is 3.89% (inactive) and the cell number change is -9.81%.

For the molecule `O=c1oc(-c2cccs2)nc2ccccc12`, the “lipid storage change, negative = inhibition” value is -17.8% (inactive) and the cell number change came to 0.728%.

With `N/C(=N\OC(=O)c1cccc2ccccc12)c1ccncc1`, the “lipid storage change, negative = inhibition” value is 23.4% (inactive) and the cell number change is 1.71%.

Consider `CCn1c(=O)c2cc(C(=O)N(C)CC(OC)OC)sc2c2ccccc21`, for which the “lipid storage change, negative = inhibition” value was 2.97% (inactive) and the cell number change was 7.22%.

As to `Cc1ccc(NC2=NCCC2)cc1Cl`, the “lipid storage change, negative = inhibition” value is -2.15% (inactive).

As to `CSc1ccc(CN2CCCC(N3CCN(c4ccccc4)CC3)C2)cc1` (stereo not given), the “lipid storage change, negative = inhibition” value is 12.6% (inactive) and the cell number change is -9.94%.

In the case of `CCOc1ccc(C(C)=O)cc1CSC(=N)N`, the “lipid storage change, negative = inhibition” value is 3.16% (inactive) and the cell number change worked out at 0.606%.

With `Cc1cc(C)n(-c2nnc(C)n2/N=C/c2ccc(O)cc2)n1`, the “lipid storage change, negative = inhibition” value is 11.6% (inactive) and the cell number change was -6.41%.

Regarding `C=CCn1cccc(C(=O)Nc2ccc(Cl)cc2)c1=O`, the “lipid storage change, negative = inhibition” value was 8.12% (inactive) and the cell number change was 6.52%.

For `O=C(Nc1ccc(F)cc1)N1CCCN(c2ccc(C(F)(F)F)cn2)CC1`, the “lipid storage change, negative = inhibition” value is 5.76% (inactive) and the cell number change was -1.28%.

On to `COc1cccc(/C=N/n2nnnc2N)c1O`, for which the “lipid storage change, negative = inhibition” value was -18.8% (inactive) and the cell number change was 2.87%.

As for `CN(C)C(=S)Nc1cccc(F)c1`, the “lipid storage change, negative = inhibition” value is -8.92% (inactive) and the cell number change was 0.661%.

Take `Cc1cccc(-c2ccc3ncnc(N(C)Cc4ccco4)c3c2)c1`: the “lipid storage change, negative = inhibition” value was 17% (inactive) and the cell number change was determined as -20.6%.

Take `CCn1c(C)nnc1SCC(=O)NC1CCCCCC1`: the “lipid storage change, negative = inhibition” value was -7.91% (inactive) and the cell number change was -4.99%.

Regarding `Cc1cccn2c(=O)c3cc(C(=O)NCCC4=CCCCC4)n(C)c3nc12`, the Potency was 18.4 µM (active) and the cell number change is -17.7%.

For the molecule `O=C(Nc1ccccc1F)C1COc2ccccc2O1` (stereo not given), the molecule was called inactive.

Consider `COc1ccc(NC2CCCN(C(=O)COc3ccc(C)cc3)C2)cc1` (stereo not given), for which the Potency was 2.06 µM (active) and the cell number change was determined as -19.8%.

`CCc1ccc(NC(=O)CSc2nc(-c3ccc(C)cc3)nc3c2Cc2c(CO)cnc(C)c2O3)cc1`: the “lipid storage change, negative = inhibition” value is -8.05% (inactive) and the cell number change was -9.8%.

Turning to `CCOc1ccccc1N(CC(=O)OC)S(=O)(=O)c1ccccc1`, the “lipid storage change, negative = inhibition” value is 20.8% (inactive) and the cell number change is 1.61%.

For `COc1ccc(NC(=O)CCC(=O)N/N=C/c2cccnc2)cc1`, the call was inactive and the cell number change came to 1.18%.

In the case of `CCC(=O)c1ccc(OCC(=O)NNC(=O)c2cc(C)oc2C)cc1`, the cell number change turned out to be -5.72% and the lipid storage change, negative = inhibition is -5.26% [at 0.0737 µM] (inactive).

Regarding `CCOc1cccc2cc(C(=O)N3CC(C)OC(C)C3)c(=O)oc12` (stereo not given), the “lipid storage change, negative = inhibition” value is 0.754% (inactive) and the cell number change turned out to be -8.03%.

With `O=C(NCCN1C(=O)S/C(=C\c2cccc(Cl)c2Cl)C1=O)C1=COCCO1`, the Potency was 11.6 µM (active) and the cell number change came to -26.2%.

In the case of `CCN(c1ccccc1)S(=O)(=O)c1ccc(OC)c(NC(=O)CN2C(=O)NC(C)(C)C2=O)c1`, the call was inactive and the cell number change was -3.73%.

As to `Cc1ccc(S(=O)(=O)N2CCCCC2)cc1NC(=O)COC(=O)Cc1c(F)cccc1Cl`, the “lipid storage change, negative = inhibition” value is 26.6% (inactive) and the cell number change amounted to 10%.

Consider `Cc1c(Cc2ccccc2)c(=O)oc2cc(OCC(=O)N3CCC(C(N)=O)CC3)ccc12`, for which the “lipid storage change, negative = inhibition” value is -27.3% (inactive) and the cell number change is 23.5%.

`S=C(Nc1ccccn1)Nc1ccccc1Cl`: the “lipid storage change, negative = inhibition” value is 15.4% (inactive) and the cell number change came out at -6.96%.

In the case of `Cc1cccc(N2CCN(C(=O)COc3ccc4c(c3)CCC4)CC2C)c1` (stereo not given), the Potency is 2.06 µM (active) and the cell number change worked out at -2.19%.

With `Nc1c(C(=O)NCCc2ccccc2)nnn1Cc1ccc(Cl)cc1`, the “lipid storage change, negative = inhibition” value was 8.7% (inactive) and the cell number change was -16.5%.

Consider `O=C(c1ccc(-c2ccccc2)c(F)c1)C1CCCN(CCCn2cccn2)C1` (stereo not given), for which the “lipid storage change, negative = inhibition” value was -9.68% (inactive) and the cell number change was 2.71%.

Regarding `O=C(CC(=O)Nc1ccccn1)Nc1ccccn1`, the outcome was inactive and the cell number change was determined as 4.61%.

`COc1ccccc1NC(=O)C(C)OC(=O)CCCN=C1NS(=O)(=O)c2ccccc21` (stereo not given): the molecule was called inactive.

Regarding `Cc1onc(-c2ccccc2Cl)c1C(=O)N1CCN(C=O)CC1`, the call was inactive.

Consider `O=C(/C(=C/c1ccccc1)c1ccccc1)N1CCCCC1`, for which the “lipid storage change, negative = inhibition” value is -0.342% (inactive) and the cell number change amounted to -13.6%.

Take `CC(=O)NCCc1nc2cc(NC(=O)c3cccc([N+](=O)[O-])c3)ccc2n1C`: the call was inactive.

As to `COCCOC(=O)c1c(NC(=O)CNc2ccc(C)c(F)c2)sc(C(N)=O)c1C`, the “lipid storage change, negative = inhibition” value is 9.19% (inactive) and the cell number change is 3.82%.

For `COc1ccc(-n2ncc3c2CC(C)(C)CC3NC(=O)c2ccc(OC)o2)cc1` (stereo not given), the “lipid storage change, negative = inhibition” value was 1.29% (inactive) and the cell number change amounted to -8.87%.

Take `Cc1cc(SC(C)C(=O)Nc2c(C)n(C)n(-c3ccccc3)c2=O)nc2ccccc12` (stereo not given): the result was inactive and the cell number change was -14.4%.

Take `CC[N+]1=C(C)C(C)(C)c2cc(C)ccc21`: the Potency was 0.231 µM (active) and the cell number change is -16.1%.

In the case of `COC(=O)c1cc(-c2ccc(Br)cc2)c2c(=O)n(C)c(=O)n(C)c2n1`, the Potency is 20.6 µM (active) and the cell number change was -16.2%.

`CC(C(=O)NC1=NCCS1)N1C(=O)C2CC=CCC2C1=O` (stereo not given): the Potency was 29.1 µM (active) and the cell number change is -25.7%.

As to `Cc1nc(N2CCN(c3ccccc3O)CC2)c2c(-c3ccccc3)csc2n1`, the Potency is 4.11 µM (active) and the cell number change is -4.5%.

Regarding `CCOc1cc(C2C(C(=O)c3ccc(C)o3)=C(O)C(=O)N2CCc2ccccc2)ccc1O` (stereo not given), the “lipid storage change, negative = inhibition” value is 16.1% (inactive).

As for `Cc1ccc(S(=O)(=O)NCc2ccccc2)cc1C(=O)NCc1ccccn1`, the “lipid storage change, negative = inhibition” value is -18% (inactive) and the cell number change stood at -8.5%.

Take `CC(C)C(=O)Nc1nc(-c2ccc(S(=O)(=O)N3CCOCC3)cc2)cs1`: the Potency is 5.17 µM (active) and the cell number change was -31.7%.

As for `CCCCCCCC(=O)NN1CCOCC1`, the “lipid storage change, negative = inhibition” value was -8.3% (inactive) and the cell number change was 12.9%.

With `CCOC(=O)/C(=C\c1cccc(O)c1)c1nc2sc(C)c(C)c2c(=O)[nH]1`, the Potency is 20.6 µM (active) and the cell number change was -21.1%.

Regarding `O=C(COc1ccc(Cl)cc1)Nc1ccc(N2CCN(C(=O)c3ccco3)CC2)cc1`, the “lipid storage change, negative = inhibition” value was -3.43% (inactive) and the cell number change was found to be -2.54%.
